Assay outcomes from PubChem BioAssay.
UCHL1 block: human UCHL1 deubiquitinase inhibition. inhibition, % at 20 µM. AID 1645859. 47,000 compounds, 0.2% hits. purified UCHL1, Ub-rhodamine cleavage fluorescence. P09936
USP7 inh: blocks human USP7 ubiquitin-rhodamine cleavage; inhibition, % at 20 µM; 47,000 compounds, 0.3% hits; purified USP7, Ub-rhodamine cleavage fluorescence; Q93009
USP30 block: inhibitors of human USP30 deubiquitinase; Q70CQ3; purified USP30, Ub-rhodamine cleavage fluorescence; inhibition, % at 25 µM; 47,000 compounds, 5.3% hits; AID 1645860
Target sequence (Q70CQ3 whole entry, looked up): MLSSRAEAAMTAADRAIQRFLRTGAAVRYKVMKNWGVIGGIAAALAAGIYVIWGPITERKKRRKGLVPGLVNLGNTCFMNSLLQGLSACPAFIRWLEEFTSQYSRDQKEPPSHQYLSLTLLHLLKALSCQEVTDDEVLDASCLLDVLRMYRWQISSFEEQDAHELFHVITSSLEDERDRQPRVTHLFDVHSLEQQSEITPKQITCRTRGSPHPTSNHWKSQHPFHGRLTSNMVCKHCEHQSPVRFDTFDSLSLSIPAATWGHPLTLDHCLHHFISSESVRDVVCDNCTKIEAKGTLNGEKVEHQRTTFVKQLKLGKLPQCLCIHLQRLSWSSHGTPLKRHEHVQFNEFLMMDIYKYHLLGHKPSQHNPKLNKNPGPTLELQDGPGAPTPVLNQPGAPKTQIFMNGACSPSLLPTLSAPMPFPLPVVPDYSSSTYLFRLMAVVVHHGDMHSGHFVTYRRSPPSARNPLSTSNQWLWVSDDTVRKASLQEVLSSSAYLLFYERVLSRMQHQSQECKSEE
USP8 block: inhibitors of human USP8 deubiquitinase; purified USP8, Ub-rhodamine cleavage fluorescence, 30 min; inhibition, % at 20 µM; P40818; 47,000 compounds, 4.2% hits
USP17 block: human USP17-like deubiquitinase inhibition; AID 1645855; 47,000 compounds, 6.5% hits; inhibition, % at 50 µM; purified USP17, Ub-rhodamine cleavage fluorescence, 3 h
USP10 block: human USP10 deubiquitinase inhibition; Q14694; purified USP10, Ub-rhodamine fluorescence, 60 min; inhibition, % at 20 µM; 47,000 compounds, 1.1% hits; AID 1645856
An asterisk follows results filed as active; / = no result given. Sampled rows, rich in hits. Any-hit rate of the full collection: about 13%. Rule as the data show it: active = inhibition above about 30%; inactive = the rest.

SMILES | UCHL1 block | USP7 inh | USP30 block | USP8 block | USP17 block | USP10 block
COc1cccc(-c2cn3c(-c4ccccc4)c(-c4ccccc4)nc3n2-c2ccccc2)c1 | -0.2 | 1.9 | -6.9 | 77.4* | 22.2 | 0.1
CC1(C)OC2=C(C(=O)c3cc(O)cc(O)c3C2=O)c2cc(CO)c(O)cc21 | 16.9 | -24.0 | -0.1 | 10.4 | 81.8* | -4.3
Cc1noc(C)c1-c1ccc(S(=O)(=O)Nc2ccccc2)cc1 | 2.2 | -26.7 | 30.1* | 28.7 | 8.4 | 3.3
CCc1ccccc1NC(=O)COc1ccccc1-c1nnc(-c2ccccc2)o1 | 3.8 | 7.1 | 38.1* | 28.6 | 52.5* | 2.8
CCOc1ccc(-c2cc(C(=O)N3CCN(C4CCCC4)CC3)[nH]n2)cc1 | 3.3 | 2.5 | 2.2 | -13.2 | -0.3 | -0.4
CCS(=O)(=O)c1ccccc1C(=O)Nc1ccc2sc(C)nc2c1 | 2.6 | 4.3 | 5.5 | 16.3 | 4.7 | 0.2
O=C(NC1CCC1)c1c2c(-c3ccncc3)ncnc2n2ccccc12 | -116.6 | -118.4 | / | -19.0 | 67.8* | -3.9
O=C1NCCCC1Cc1ccc(-c2cccc(C(=O)N3CCc4ccccc4C3)c2)cc1 (configuration not stated) | 4.7 | -3.8 | 35.2* | 60.6* | 55.0* | 6.4
Cc1nc(N2CCCCC2)ncc1-c1cc(=O)[nH]c(Nc2nc(C)c3ccccc3n2)n1 | -0.9 | 2.4 | 59.9* | 1.1 | 66.5* | 1.6
O=C(COC(=O)c1cc(S(=O)(=O)N2CCOCC2)ccc1N1CCCCC1)NC1CCCc2ccccc21 (configuration not stated) | 5.5 | 1.6 | 22.2 | 14.1 | -2.2 | -1.7
O=C(Nc1ccc2c(c1)CCN2S(=O)(=O)c1ccccc1)Nc1ccc(F)cc1F | 6.2 | 7.9 | 14.7 | -0.3 | 15.7 | 10.3
O=C(NC1CCCCC1)C(c1ccc(F)cc1)N(Cc1ccccc1Cl)C(=O)c1ccc(CN2CCOCC2)o1 (configuration not stated) | -1.4 | -1.4 | 29.3 | -5.2 | 25.2 | -5.6
CC(Oc1ccc(C(C)C)cc1)C(=O)Nc1nonc1-c1ccccc1 (configuration not stated) | 1.5 | 3.0 | -0.7 | 8.7 | -2.4 | 12.6
CCCc1nc2sc3c(NCCC(C)C)ncnc3c2c2c1CCC2 | -7.9 | -3.5 | -16.0 | -4.8 | -23.1 | -9.0
CCN1CCc2nc3ccccc3c(C(=O)Nc3ccc(F)cc3)c2C1 | -12.4 | -16.8 | -245.5 | -24.1 | -69.4 | -2.3
CCc1ccccc1NC(=O)COc1ccc(Nc2ccccc2)cc1 | 10.3 | 11.3 | 38.5* | 35.4* | 46.0* | 13.0
CC1Cc2ccccc2N1S(=O)(=O)c1nnc(NC(=O)C23CC4CC(CC(C4)C2)C3)s1 (configuration not stated) | 3.9 | 10.7 | -76.9 | 4.1 | -5.8 | -0.1
O=C(Cc1ccccc1)NCCc1ccccc1 | 0.0 | -0.6 | -52.7 | 0.9 | -1.4 | 2.3
O=C(NCc1ccco1)c1nnn(Cc2ccccc2Cl)c1-n1cccc1 | 0.9 | -20.9 | -115.1 | 25.5 | 33.1* | -12.2
O=C(NCCS(=O)(=O)N1CCN(c2ccc(F)cc2)CC1)c1ccc(F)cc1 | 3.8 | -5.8 | -2.5 | 2.5 | 11.7 | -0.3
Cc1cccc(C)c1NC(=O)c1c(C)sc2c(=O)n(C(C)C)cnc12 | -2.5 | -1.5 | -22.3 | -2.3 | 0.1 | -5.4
c1ccc2c(c1)nc(-c1cscn1)n2Cc1ccc(-c2nn[nH]n2)cc1 | 0.0 | 3.4 | -3.3 | -62.3 | -13.4 | 0.5
CCOC(=O)c1noc2ncn(Cc3ccc(C)cc3)c(=O)c12 | 0.0 | -25.6 | -14.4 | -0.1 | 0.2 | 1.6
Cc1ccc(C)c(NC(=O)CC2C(=O)N(CC3CCCO3)c3nc4ccccc4n32)c1 (configuration not stated) | -1.5 | -15.2 | -22.7 | -20.4 | -22.3 | 1.9
O=C(NCc1ccncc1)C1CC(=O)N(c2ccccc2)C1 (configuration not stated) | 0.7 | -2.1 | -28.8 | 2.6 | -0.1 | 0.5
SMILES | UCHL1 block | USP7 inh | USP30 block | USP8 block | USP17 block | USP10 block
COc1cccc(NC(=O)Nc2ccc(CCc3nc4ccccc4[nH]3)cc2)c1 | 7.8 | 3.7 | 8.3 | -10.8 | 41.9* | 13.1
CCc1ccc(C(=O)NCc2ccc(N3CCOCC3)nc2)cc1 | 2.0 | 3.6 | 19.1 | -16.3 | 27.4 | 0.2
COc1cc(C(=O)Oc2ccc3ccc(=O)oc3c2)cc(OC)c1OC | 2.5 | 0.5 | 45.0* | -31.5 | 20.9 | 0.5
O=C(Cc1csc(-c2ccccc2)n1)NCc1ccccc1F | -0.1 | -26.6 | -4.5 | -0.9 | 2.0 | 1.3
CCc1cc2c(=O)n3c(nc2s1)/C(=C/c1ccc(C#N)cc1)CC3 | -0.1 | 4.9 | 20.2 | 11.5 | 17.0 | -0.1
O=C(CN1CCCc2ccccc21)Nc1ccc2c(c1)OCCO2 | -12.2 | -11.7 | -107.2 | -15.6 | -33.2 | -2.2
COc1ccccc1CC(=O)N1CCN(c2cccc3[nH]ccc23)CC1 | -0.5 | -4.6 | -25.9 | 58.0* | 12.9 | -6.3
COc1ccccc1CNC(=O)Cn1cnc2c(-c3ccccc3)csc2c1=O | 5.0 | 14.8 | 32.8* | 69.7* | 20.7 | 40.4*
Cn1c(=O)[nH]c(=O)c2c1nc(NCCCO)n2CC(=O)c1ccccc1 | 1.0 | 4.4 | 40.2* | 10.9 | 12.6 | 3.5
Cc1cccc(NC(=O)NCCc2cn(C)c3ncccc23)c1C | -0.3 | 0.6 | 1.4 | 2.1 | -2.5 | 0.3
Fc1ccc(N2CCN(c3ncnc4nc[nH]c34)CC2)cc1 | -2.4 | -1.5 | 6.7 | -10.7 | -2.2 | 2.8
CCOc1cc(-c2noc(-c3ccccc3)n2)ccc1OCC(=O)Nc1ncccc1C | 7.8 | 10.2 | 31.5* | 14.4 | 37.8* | 3.4
CN1C[C@@]23CN(C(=O)c4cnccn4)C[C@@H](C[C@@H]2S1(=O)=O)O3 | 3.3 | 2.2 | 32.4* | 6.3 | 11.4 | 4.7
c1ccc2c(c1)ccc1nnc(-c3ccc4c(c3)OCO4)n12 | 3.7 | -24.9 | 57.9* | -235.5 | 36.9* | 0.3
COc1ccccc1/C=C/C(=O)Nc1nc2n(n1)C(c1ccc(Cl)cc1)CC(=O)N2 (configuration not stated) | 1.4 | 0.2 | 38.8* | -16.4 | 43.9* | 11.2
CN(C)c1ccc(-c2noc(C(=O)NCc3ccccn3)n2)cc1 | 0.8 | 0.2 | 7.6 | -3.4 | 45.0* | -1.3
O=C1NCCCCCN1C(=O)c1ccccc1 | -0.1 | 3.8 | 19.1 | -0.4 | 6.7 | 0.4
Cc1ccc(-c2nc(CNC(=O)C3CC3)no2)cc1 | -3.8 | -3.0 | / | -17.2 | 0.6 | -1.6
O=c1[nH]c2ccc(NCc3ccccc3OCc3ccc(Cl)cc3)cc2[nH]1 | 9.3 | -58.3 | 30.8* | -147.6 | 26.9 | 11.2
CC1=C(C(=O)Nc2cccc(C)c2C)C2(CCN(C(C)C)CC2)OC1=O | 4.0 | 4.4 | 1.5 | -32.7 | 9.1 | 0.6
